Source: PubChem BioAssay AID763 (NMMLSC, 2007)

target: fMet-Leu-Phe receptor (Homo sapiens) (UniProt P21462); assay: FPR1 fluorescent ligand binding inhibitors, SAR follow-up, selectivity assay for FPRL1 ligand SAR project, cell-based, single concentration (AID 763); settings: FPR1-expressing cells, active compounds read high; at 5.4 µM unless noted
Sequence (P21462 whole entry, looked up): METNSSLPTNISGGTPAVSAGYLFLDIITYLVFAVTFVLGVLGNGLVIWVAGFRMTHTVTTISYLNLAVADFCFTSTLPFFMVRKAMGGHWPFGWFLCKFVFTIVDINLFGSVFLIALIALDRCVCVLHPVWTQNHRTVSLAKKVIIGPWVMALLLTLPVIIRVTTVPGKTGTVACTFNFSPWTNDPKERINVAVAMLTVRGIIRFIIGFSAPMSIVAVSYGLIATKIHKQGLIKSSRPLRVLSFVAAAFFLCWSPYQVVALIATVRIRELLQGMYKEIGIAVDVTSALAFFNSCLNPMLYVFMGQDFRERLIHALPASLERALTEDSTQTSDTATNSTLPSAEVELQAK

inhibition, inactive:
FC(F)(F)c1cc(-c2ccco2)nc(N2CCN(C(c3ccccc3)c3ccccc3)CC2)n1 0.5% [at 4.8 µM]
O=C(O)CCCC(=O)N1CCN(c2nc(-c3ccccc3)c3cc(Br)ccc3n2)CC1 -1.2% [at 4.6 µM]
COc1ccc(-c2cn3cccnc3n2)cc1NC(=O)c1cccc(C(F)(F)F)c1 -2%
N#Cc1cc(-c2ccccc2)nc(N2CCN(c3ccccc3)CC2)n1 -6% [at 6.5 µM]
COc1ccc(-c2cn3cccnc3n2)cc1NC(=O)c1ccc(C)c(C)c1 -2.6% [at 6 µM]
Cc1ccc2nc(N3CCN(c4ccccc4)CC3)nc(-c3ccccc3)c2c1 0.6% [at 5.8 µM]
COc1ccccc1-c1cc(C(F)(F)F)nc(N2CCN(c3ccccc3)CC2)n1 -10.8%
COc1ccc(-c2cn3cccnc3n2)cc1NC(=O)CCC1CCCCC1 -4.2% [at 5.9 µM]
COc1ccc(-c2cn3cccnc3n2)cc1NC(=O)Cc1cccc(C)c1 4.7% [at 6 µM]
COc1ccc(-c2cn3cccnc3n2)cc1NC(=O)CCc1ccccc1 6.4% [at 6 µM]
CCOC(=O)N1CCN(c2nc(-c3ccccc3)c3cc(C)ccc3n2)CC1 -2.1% [at 5.9 µM]
Cc1ccc(-c2cn3cccnc3n2)cc1NC(=O)C(C)C 3.7% [at 7.6 µM]
COc1cccc(-c2cc(C(F)(F)F)nc(N3CCN(c4ccc(F)cc4)CC3)n2)c1 1.7% [at 5.1 µM]
Fc1ccc(-c2cc(C(F)(F)F)nc(N3CCN(c4cccc(Cl)c4)CC3)n2)cc1 5.6% [at 5.1 µM]
O=C(c1ccccc1Cl)N1CCN(c2nc(-c3ccccc3)c3cc(Cl)ccc3n2)CC1 -3.1% [at 4.8 µM]
COc1cccc(-c2cc(C(F)(F)F)nc(N3CCN(C)CC3)n2)c1 1.9% [at 6.3 µM]
C/C=C\C(=O)Nc1cc(-c2cn3cccnc3n2)ccc1OC 4% [at 7.2 µM]
COc1ccc(-c2cn3cccnc3n2)cc1NC(=O)C1CCCC1 6.6% [at 6.6 µM]
FC(F)(F)c1nc(N2CCN(Cc3ccccc3)CC2)nc2c1CCCCC2 0.9% [at 5.7 µM]
O=C(O)CC1(CC(=O)N2CCN(c3nc(-c4ccccc4Cl)c4cc(Br)ccc4n3)CC2)CCCC1 -1.2% [at 3.9 µM]
CCCCN1CCN(c2nc(-c3ccccc3)c3cc(C)ccc3n2)CC1 -1.5% [at 5.6 µM]
COc1ccc(-c2cc(C(F)(F)F)nc(N3CCN(c4ccc(F)cc4)CC3)n2)cc1OC -1.4% [at 4.8 µM]
CN1CCN(c2nc(-c3ccccc3)c3cc(Cl)ccc3n2)CC1 6.1% [at 6.6 µM]
COc1ccc(-c2cn3cccnc3n2)cc1NC(=O)c1cccc(Br)c1 0.1% [at 5.3 µM]
CC(C)(C)OC(=O)N1CCN(c2nc(-c3ccccc3)c3cc(Br)ccc3n2)CC1 3.5% [at 4.7 µM]
COc1cccc(C(=O)Nc2cc(-c3cn4cccnc4n3)ccc2OC)c1 1% [at 5.9 µM]
O=C(C1CCCCC1)N1CCN(c2nc(-c3ccccc3Cl)c3cc(Br)ccc3n2)CC1 3.4% [at 4.3 µM]
COc1ccc(-c2cn3cccnc3n2)cc1NC(=O)c1ccc(Br)cc1 -0.1% [at 5.3 µM]
FC(F)(F)c1cc(-c2ccc(Cl)cc2)nc(N2CCN(C(c3ccccc3)c3ccccc3)CC2)n1 2.8% [at 4.4 µM]
COc1ccc(-c2cn3cccnc3n2)cc1NC(=O)c1cccc(F)c1 -0.9% [at 6.1 µM]
COc1ccccc1-c1cc(C(F)(F)F)nc(N2CCN(C)CC2)n1 5% [at 6.3 µM]
COc1ccc(C2CC(=O)c3cnc(N4CCN(Cc5ccc6c(c5)OCO6)CC4)nc3C2)c(OC)c1 (stereo not drawn) -4.7% [at 4.4 µM]
COc1ccccc1-c1cc(C(F)(F)F)nc(N2CCN(C(c3ccccc3)c3ccccc3)CC2)n1 6.5% [at 4.4 µM]
